For 40 compounds, inhibition results are on record in PubChem BioAssay.

Structures are written as SMILES. Several values for one entry are separate records, joined by “and”; a condition that tells them apart may be missing. Identical values can stand only once. A number with no mark means an inactive call. Activity calls are given as the source filed them. Rule as the data show it, unless noted: active = inhibition above about 28%; inactive = the rest.

One test is described as follows: repression of VP16-driven luciferase reporter – cell-based, luminescence, high throughput, counter-screen for SRC1 inhibitor project (AID 588824; in the data active = inhibition above about 25%). The following applies: cell-based VP16 transactivation luciferase luminescence; at 3.6 µM; stronger effect = higher value. A general note: In a reporter assay the amount or activity of a reporter protein is the signal.
One may read the inhibition as the relative decrease from the control value, in per cent. With `c1cc(CNc2ccc3c(c2)OCCO3)ccn1`, the inhibition was -0.58%.
On the same count and under the same terms, next, `Cc1nn(Cc2ccc(C(=O)Nc3nccs3)cc2)c(C)c1Cl`: 43.8% (active).
For the compound `CC1CN(S(=O)(=O)c2ccc(C(=O)NCCCn3ccnc3)cc2)CC(C)O1` (stereo not given), the inhibition is 30.4% (active).
`O=[N+]([O-])c1ccc(Sc2cccc[n+]2[O-])c2nonc12`: the inhibition was 93.3% (active).
For the compound `O=C(NN=Cc1ccccc1O)NN=Cc1ccccc1O`, the inhibition was 77.1% (active).
Still for that read-out and setting: next, `NC(=S)NN=Cc1cc(-c2cccc(N)c2)ccn1`: 52.2% (active); `Cc1ccc(-c2cc3cccc[n+]3cc2-c2ccc(C)cc2)cc1`: 64.4% (active).
With `Cc1cc(/C=N/n2cnnc2)c(C)n1-c1ccc(OCc2ccc(Cl)cc2Cl)cc1`, the inhibition was 37.6% (active).
The same measure, in the same setting: next, `OCC1OC(n2cnc3c(NCc4ccco4)ncnc32)C(O)C1O` (stereo not given): 48.7% (active).
As for `CCC[N+]1(CC#CCC(c2ccccc2)c2ccccc2)CCCCC1`, the inhibition is 53.2% (active).
The same measure, in the same setting: with `O=C(N/N=C(\c1ccccc1)c1cccnc1)c1cccc(F)c1` the figure was 43% (active); with `COc1ccc(/C=C/c2cc(-c3ccc(C)cc3)o[n+]2C)cc1`, 71.5% (active); with `CCN(CC)c1ccc(C(=C2C=CC(=[N+](CC)CC)C=C2)c2ccc(N(CC)CC)cc2)cc1`, 84.3% (active).
With `Cc1ccc(NCCN(C)C)c2c(=O)c3cc(O)ccc3sc12`, the inhibition was 29.6% (active).
As for `Cc1cc(OCc2nc(N)nc(N)c2-c2ccc(Cl)c(Cl)c2)ccc1[N+](=O)[O-]`, the inhibition was 30.1% (active).
With `CCC(C)n1ncn(-c2ccc(N3CCN(c4ccc(O)cc4)CC3)cc2)c1=O` (stereo not given), the inhibition was 54.8% (active).
For the compound `N=c1c2c(-c3ccccc3)c(-c3ccccc3)n(Cc3ccco3)c2ncn1CCO`, the inhibition was 56.2% (active).
Still for that read-out and setting: with `CCCC(=O)NC(c1ccc(Cl)cc1)c1ccc2cccnc2c1O` (stereo not given) the figure was 40.2% (active); with `Cc1cc(C)cc(NS(=O)(=O)c2ccc3c(c2)c(=O)n(C)c(=O)n3C)c1`, 38% (active); with `COc1ccc(OC)c(Cc2cnc3nc(N)nc(N)c3c2C)c1`, 28.4% (active).
For the compound `COc1cccc(/C=N\NC(=O)c2ccc(Cn3cc(Br)c([N+](=O)[O-])n3)o2)c1O`, the inhibition was 29.9% (active).
Same read-out and setting: next, `NC1=C(Cl)C(=O)c2ccc(S(N)(=O)=O)cc2C1=O`: 92.8% (active).
On the same count and under the same terms, with `O=C(/C=C/c1cccs1)NC(=S)NNC(=O)c1ccccc1O` the figure was 78.7% (active).
Consider `CC(C)CC[n+]1ccccc1/C=C/c1ccc(N(C)C)cc1`, for which the inhibition is 79.3% (active).
In the case of `CN(C)c1ncnc2c1nnn2C1OC(CO)C(O)C1O` (stereo not given), the inhibition was 81% (active).
In the case of `Cn1c2c(c(=O)n(C)c1=O)C(C(F)(F)F)(C(F)(F)F)N=C(c1ccc(Cl)cc1)N2`, the inhibition is 83.9% (active).
Same read-out and setting: with `CCC(C)N(CC(=O)Nc1cccc(C)c1C)C(=O)CCl` (stereo not given) the figure was 71% (active).
Regarding `COc1ccc(Cn2c(-c3ccc(C)cc3)c[n+]3ccccc23)cc1`, the inhibition was 54.5% (active).
Take `CCN1CCN(/C=N/c2nc3c(s2)CCCC3)CC1`: the inhibition is -59.3%.
For `Cc1ccc(O)c(N=Nc2nccs2)c1`, the inhibition is 55.5% (active).
For the compound `Cc1cc(C(C)(C)C)cc(C)c1C[n+]1ccc2ccccc2c1`, the inhibition is 53.3% (active).
Still for that read-out and setting: next, `CN(C)c1ccc(C=c2c3ccccc3n3c2c2c([n+]3C)CCCC2)cc1`: 81.8% (active); `CN(C(=O)OC(C)(C)C)c1ccc(-c2nc3ccccc3s2)cc1`: 76.6% (active).
On the same count and under the same terms, next, `CC(NNC(=S)N1CCN(c2ccccn2)CC1)c1nccc2ccccc12` (stereo not given): 59.5% (active); `Cc1ccc(S(=O)(=O)N(C)C)cc1NC(=O)c1cncc(Br)c1`: 0.1%.
In the case of `CCN1/C(=C/C(C)=C/c2sc3ccccc3[n+]2CC)Sc2ccccc21`, the inhibition was 81.6% (active).
Regarding `CCOc1ccccc1O[C@H](c1ccccc1)[C@H]1CNCCO1`, the inhibition was 1.35%.
Same read-out and setting: with `CN1OC[C@@H]2CN[C@H](c3ccc(-c4cc5ccccc5o4)cc3)C[C@@H]21` the figure was 68.7% (active).
`CN(C)c1ccc(C=c2c3ccccc3n3c2cc(-c2ccccc2)[n+]3C)cc1`: the inhibition is 88.2% (active).
Turning to `CCCCCCCCCCn1ccc(=N)cc1`, the inhibition was 80.4% (active).

Another test in a line: StAR promoter reporter inhibitors, counter-screen for LRH-1 inverse agonist project, cell-based, luminescence, high throughput (AID 651611). The following applies: StAR promoter luciferase reporter counterscreen, at 3.6 µM, stronger effect = higher value. For orientation: A counterscreen serves to expose hits that act by an unwanted route or on another target.
As for `c1cc(CNc2ccc3c(c2)OCCO3)ccn1`, the inhibition was 10%.
Consider `Cc1nn(Cc2ccc(C(=O)Nc3nccs3)cc2)c(C)c1Cl`, for which the inhibition was 46.8% (active).
Take `CC1CN(S(=O)(=O)c2ccc(C(=O)NCCCn3ccnc3)cc2)CC(C)O1` (stereo not given): the inhibition is 87.1% (active).
Same read-out and setting: next, `O=[N+]([O-])c1ccc(Sc2cccc[n+]2[O-])c2nonc12`: 98.1% (active); `O=C(NN=Cc1ccccc1O)NN=Cc1ccccc1O`: 69.9% (active); `NC(=S)NN=Cc1cc(-c2cccc(N)c2)ccn1`: 75.3% (active).
Still for that read-out and setting: next, `Cc1ccc(-c2cc3cccc[n+]3cc2-c2ccc(C)cc2)cc1`: 56.9% (active); `Cc1cc(/C=N/n2cnnc2)c(C)n1-c1ccc(OCc2ccc(Cl)cc2Cl)cc1`: 36.5% (active); `OCC1OC(n2cnc3c(NCc4ccco4)ncnc32)C(O)C1O` (stereo not given): 65.1% (active).
Regarding `CCC[N+]1(CC#CCC(c2ccccc2)c2ccccc2)CCCCC1`, the inhibition is 24.2%.
With `O=C(N/N=C(\c1ccccc1)c1cccnc1)c1cccc(F)c1`, the inhibition is 84% (active).
`COc1ccc(/C=C/c2cc(-c3ccc(C)cc3)o[n+]2C)cc1`: the inhibition is 62.3% (active).
With `CCN(CC)c1ccc(C(=C2C=CC(=[N+](CC)CC)C=C2)c2ccc(N(CC)CC)cc2)cc1`, the inhibition was 85.6% (active).
Same read-out and setting: next, `Cc1ccc(NCCN(C)C)c2c(=O)c3cc(O)ccc3sc12`: 41.3% (active).
Take `Cc1cc(OCc2nc(N)nc(N)c2-c2ccc(Cl)c(Cl)c2)ccc1[N+](=O)[O-]`: the inhibition is 70.7% (active).
Still for that read-out and setting: next, `CCC(C)n1ncn(-c2ccc(N3CCN(c4ccc(O)cc4)CC3)cc2)c1=O` (stereo not given): 63.1% (active); `N=c1c2c(-c3ccccc3)c(-c3ccccc3)n(Cc3ccco3)c2ncn1CCO`: 54.3% (active).
The same measure, in the same setting: with `CCCC(=O)NC(c1ccc(Cl)cc1)c1ccc2cccnc2c1O` (stereo not given) the figure was 71.8% (active).
The same measure, in the same setting: with `Cc1cc(C)cc(NS(=O)(=O)c2ccc3c(c2)c(=O)n(C)c(=O)n3C)c1` the figure was 36.2% (active); with `COc1ccc(OC)c(Cc2cnc3nc(N)nc(N)c3c2C)c1`, 80.7% (active); with `COc1cccc(/C=N\NC(=O)c2ccc(Cn3cc(Br)c([N+](=O)[O-])n3)o2)c1O`, 63.8% (active).
`NC1=C(Cl)C(=O)c2ccc(S(N)(=O)=O)cc2C1=O`: the inhibition is 89.7% (active).
As for `O=C(/C=C/c1cccs1)NC(=S)NNC(=O)c1ccccc1O`, the inhibition was 76.8% (active).
On the same count and under the same terms, next, `CC(C)CC[n+]1ccccc1/C=C/c1ccc(N(C)C)cc1`: 64.3% (active); `CN(C)c1ncnc2c1nnn2C1OC(CO)C(O)C1O` (stereo not given): 91.3% (active).
Same read-out and setting: with `Cn1c2c(c(=O)n(C)c1=O)C(C(F)(F)F)(C(F)(F)F)N=C(c1ccc(Cl)cc1)N2` the figure was 80.6% (active); with `CCC(C)N(CC(=O)Nc1cccc(C)c1C)C(=O)CCl` (stereo not given), 69.2% (active); with `COc1ccc(Cn2c(-c3ccc(C)cc3)c[n+]3ccccc23)cc1`, 50.2% (active).
Still for that read-out and setting: next, `CCN1CCN(/C=N/c2nc3c(s2)CCCC3)CC1`: -69.4%; `Cc1ccc(O)c(N=Nc2nccs2)c1`: 79.3% (active); `Cc1cc(C(C)(C)C)cc(C)c1C[n+]1ccc2ccccc2c1`: 30.7% (active).
As for `CN(C)c1ccc(C=c2c3ccccc3n3c2c2c([n+]3C)CCCC2)cc1`, the inhibition is 79% (active).
For `CN(C(=O)OC(C)(C)C)c1ccc(-c2nc3ccccc3s2)cc1`, the inhibition is 75.6% (active).
With `CC(NNC(=S)N1CCN(c2ccccn2)CC1)c1nccc2ccccc12` (stereo not given), the inhibition was 80.9% (active).
Regarding `Cc1ccc(S(=O)(=O)N(C)C)cc1NC(=O)c1cncc(Br)c1`, the inhibition is 44.1% (active).
Same read-out and setting: next, `CCN1/C(=C/C(C)=C/c2sc3ccccc3[n+]2CC)Sc2ccccc21`: 77% (active) and 81.8% (active); `CCOc1ccccc1O[C@H](c1ccccc1)[C@H]1CNCCO1`: 12.6%.
On the same count and under the same terms, next, `CN1OC[C@@H]2CN[C@H](c3ccc(-c4cc5ccccc5o4)cc3)C[C@@H]21`: 78.3% (active); `CN(C)c1ccc(C=c2c3ccccc3n3c2cc(-c2ccccc2)[n+]3C)cc1`: 74% (active); `CCCCCCCCCCn1ccc(=N)cc1`: 69.4% (active).
